PubChem BioAssay AID463173 (ICCB-Longwood Screening Facility, Harvard Medical School, 2010)
Hit rate of the full screen: of about 52,000 compounds, about 1,700 (3.3%) were called active. What follows is part of a selection rich in actives, with near analogues and random picks from the rest. Unmarked numbers belong to inactive results. No stated cut-off is given here; in the data, active means survival mostly below about 52% (no sharp cut-off); inactive means mostly above about 56%.

These compounds were tested on Wild type (assay: growth inhibition of S. aureus wild type versus tarO mutant, primary screen, teichoic acid synthesis inhibitors, RN4220, OD600 (AID 463173)). Conditions: S. aureus RN4220 wild type/DeltatarO growth, OD600, 18 h, hits give low values, screened at 18.75 µg/mL (by protocol).

Question: How did the survival turn out when `Cc1ccc(NC(=O)N(Cc2c[nH]c3ccccc23)C2CCCCCC2)cc1C` was run?
Answer: 54%

Question: How did the survival turn out when `CCN(CCCNC(=O)CN1N=C(c2ccccc2)CCC1=O)c1ccccc1` was run?
Answer: -6% (active)

Question: How did the survival turn out when `CN(C(=O)CSc1nc2ccccc2n1Cc1cccc(C(F)(F)F)c1)c1ccccc1` was run?
Answer: 87%

Question: For `Cc1cc(NC(=O)c2cccs2)cc(-c2nc3cc(Cl)ccc3o2)c1O`, which survival is on record?
Answer: 87%

Question: For `CCCC(=O)Nc1ccc2c(C)cc(C)nc2n1`, which survival is on record?
Answer: 99%

Question: For `Cc1ccc(NC(=O)Cn2c(=O)n(CCC(=O)N3CCc4ccccc4C3)c(=O)c3ccccc32)c(C)c1`, which survival is on record?
Answer: 79%

Question: For `CCOCN(C(=O)Cn1c(COC)nc2ccccc21)c1c(C)cccc1CC`, which survival is on record?
Answer: 111%

Question: Which survival does the source give for `COc1cccc(C(=O)Nc2ccc(C(=O)OCc3cc(=O)n4nc(C5CC5)sc4n3)cc2)c1` here?
Answer: 63%

Question: Which survival does the source give for `Cc1ccccc1OCCn1c(CCNC(=O)C2CCCCC2)nc2ccccc21` here?
Answer: 90%

Question: `O=C(c1ccc2c(Cl)c3c(nc2c1)CCCC3)N1CCN(c2ccccc2)CC1` was tested. Which survival did it give?
Answer: 0% (active)

Question: Which survival does the source give for `CCc1ccc(NC(=O)CN(c2cc(C)cc(C)c2)S(=O)(=O)c2c(C)[nH]c(=O)[nH]c2=O)cc1` here?
Answer: 68%

Question: For `CC1CCN(C(=O)Cn2c(=O)n(CC3CCC(C(=O)NC(C)C)CC3)c(=O)c3sccc32)CC1` (centres undefined), which survival is on record?
Answer: 78%

Question: With `Oc1c(C(c2ccccc2)N2CCN(Cc3ccccc3)CC2)sc2nc(-c3ccco3)nn12` (centres undefined) as the compound, how does the survival read?
Answer: 10% (active)

Question: `Cc1cc(Cl)ccc1NC(=O)C1CCCN(c2nnc(C)c3c(C)n(-c4ccccc4)nc23)C1` (centres undefined) was tested. Which survival did it give?
Answer: 70%

Question: Which survival does the source give for `COc1cccc(CNS(=O)(=O)c2cnc(N)nc2)c1` here?
Answer: 57%

Question: How did the survival turn out when `O=C(CSc1c2c(nc3ccc(Cl)cc13)CCCC2)N1CCN(c2ccc(Cl)cc2)CC1` was run?
Answer: 53%

Question: Which survival does the source give for `Cc1cccc(-c2nc3c4ccccc4nc(NCc4ccc(Cl)cc4)n3n2)c1` here?
Answer: 47%

Question: For `COc1ccc(CNC(=O)c2ccc3c(c2)NC(=O)C(CS(=O)(=O)Cc2ccccc2Cl)N3)cc1` (centres undefined), which survival is on record?
Answer: 49%

Question: With `COc1cn(CC(=O)Nc2ccc(F)cc2)c(CN2CCCCC2)cc1=O` as the compound, how does the survival read?
Answer: 72%

Question: For `Cc1oc2ncn(CC(C)C)c(=O)c2c1C(=O)NCCCN1CCCCC1`, which survival is on record?
Answer: 73%

Question: For `CCOC(=O)c1cc(S(=O)(=O)Nc2cc(F)ccc2C)[nH]n1`, which survival is on record?
Answer: 75%

Question: With `Cc1oc(-c2cccc(Cl)c2)nc1CN1CCCC(C(=O)NCc2ccc(Cl)cc2)C1` (centres undefined) as the compound, how does the survival read?
Answer: -1% (active)

Question: Which survival does the source give for `O=C(/C=C/c1ccco1)ON1C(=O)c2ccccc2C1=O` here?
Answer: 117%

Question: `CCOc1ccc(OCC)c(NC(=O)c2csc3c2CCCC3)c1` was tested. Which survival did it give?
Answer: -1% (active)

Question: For `CCOc1ccc(NS(=O)(=O)c2ccc3[nH]cc(C(=O)N4CCCCCC4)c(=O)c3c2)cc1`, which survival is on record?
Answer: 122%

Question: How did the survival turn out when `CCc1ccc(OCC(=O)Nc2ccc3c(c2)c2ccccc2n3CC)c(Br)c1` was run?
Answer: -6% (active)

Question: Which survival does the source give for `CCCC(=O)NCC(c1ccc2c(c1)OCO2)N1CCN(c2ccccc2)CC1` (centres undefined) here?
Answer: 92%

Question: For `CCC(C)NC(=O)CSc1c2c(nc3cc(Cl)ccc13)CCCC2` (centres undefined), which survival is on record?
Answer: 82%

Question: With `Cc1ccc(S(=O)(=O)c2nc(-c3ccc(F)cc3)oc2N2CCN(c3ccccc3)CC2)cc1` as the compound, how does the survival read?
Answer: 115%

Question: For `CC(=O)c1cccc(Nc2nc(-c3cccc(C)c3)nc3ccccc23)c1`, which survival is on record?
Answer: 31%

Question: With `CCCSc1nc2sc3c(c2c(=O)n1-c1ccc(C)cc1)CCCC3` as the compound, how does the survival read?
Answer: 5% (active)

Question: For `O=C(NCC1CCCO1)c1ccc(NC(=O)c2ncn[nH]2)cc1` (centres undefined), which survival is on record?
Answer: 98%

Question: For `Cc1cc(Cl)ccc1NS(=O)(=O)c1c(C(=O)N2CCCCCC2)c(C)n(C)c1C`, which survival is on record?
Answer: 77%

Question: `CC(C)CCNC(=O)CCCN1C(=O)c2ccccc2Sc2ncccc21` was tested. Which survival did it give?
Answer: 85%

Question: With `O=C(NCCO)c1ccc2[nH]c3c(c2c1)CCCC3` as the compound, how does the survival read?
Answer: 102%

Question: With `Cc1ccc(N(CC(=O)Nc2ccc(Cl)cc2)S(=O)(=O)c2cccc3nonc23)cc1` as the compound, how does the survival read?
Answer: 125%

Question: `COc1ccc(-c2nn3c(-c4ccc(OC)cc4)nnc3c3ccccc23)cc1` was tested. Which survival did it give?
Answer: 73%

Question: `COCCCN1C(=O)c2[nH]nc(-c3ccccc3O)c2C1c1ccc(OC)cc1` (centres undefined) was tested. Which survival did it give?
Answer: 85%

Question: How did the survival turn out when `CCCSCCCNC(=O)C1CCN(c2nc3ccccc3nc2C(F)(F)F)CC1` was run?
Answer: -3% (active)

Question: `Cc1ccc(CNC(=O)CN2C(=O)C3CCCCN3c3ccc(C(=O)N4CCCC4)cc32)cc1` (centres undefined) was tested. Which survival did it give?
Answer: 81%

Question: How did the survival turn out when `COC(=O)c1nnn(-c2cccc(C)c2)c1C(=O)OC` was run?
Answer: 77%

Question: With `Cc1ccc(C(=O)Nc2ccc(-c3nc4ccccc4s3)cc2C)cc1C` as the compound, how does the survival read?
Answer: 73%

Question: Which survival does the source give for `CCc1ccc(NC(=O)CC2C(=O)OCCN2CC)cc1` (centres undefined) here?
Answer: -15% (active)

Question: Which survival does the source give for `Cc1ccc(-c2nc(SCc3ccc(Br)cc3)n3[nH]c(=O)cc3n2)cc1` here?
Answer: 10% (active)

Question: Which survival does the source give for `CN(Cc1ccccc1)C(=O)C1CCC(CNS(=O)(=O)c2ccc3c(c2)CCCC(=O)N3)CC1` (centres undefined) here?
Answer: 131%

Question: `CCCCCn1c(-c2ccc(OC)c(OC)c2)nc2ccccc21` was tested. Which survival did it give?
Answer: 1% (active)

Question: With `Cc1ccc(-n2ncc3c(N4CCN(c5ccccc5)CC4)ncnc32)cc1C` as the compound, how does the survival read?
Answer: 69%

Question: Which survival does the source give for `Fc1ccc(CSc2nncn3c2cc2occc23)c(Cl)c1` here?
Answer: 88%

Question: `Cc1cc(C)cc(NC(=O)c2cc(S(=O)(=O)NCCC3=CCCCC3)ccc2F)c1` was tested. Which survival did it give?
Answer: 80%

Question: Which survival does the source give for `CCCCn1c2ccc(F)cc2c2nnc(SCCN3CCCCC3)nc21` here?
Answer: 139%

Question: Which survival does the source give for `CCCc1cc(=O)oc2cc(C)c3c(-c4cccc(OC)c4)coc3c12` here?
Answer: 74%

Question: How did the survival turn out when `NC(=O)CSc1oc(-c2ccco2)nc1S(=O)(=O)c1ccc(Cl)cc1` was run?
Answer: 68%

Question: For `CCOc1ccc(NC(=O)N(Cc2c[nH]c3ccccc23)C2CCCCC2)cc1`, which survival is on record?
Answer: 79%

Question: How did the survival turn out when `Cc1ccc2c(c1)-c1c(cnc3cc(-c4ccc(Cl)cc4)nn13)CO2` was run?
Answer: 61%
